Assay results taken from PubChem BioAssay.
This is one part of the list. Active and inactive are the calls of the source. Unless noted, no rule for the calls is given here.

What was measured:
[1] = inhibition of Brca1/Bard1 split-luciferase complementation, confirmation, counter-screen for Mdm2/MdmX interaction inhibitor project, luminescence, single concentration (AID 504668); conditions: Brca1/Bard1 bimolecular luciferase complementation counterscreen, at 8 µM, stronger effect = higher value
[2] = target: Tumor necrosis factor receptor superfamily member 10B (Homo sapiens) (UniProt O14763); test: caspase-8 TRAIL sensitization, hit retest, confirmation, cell-based, NB7+caspase-8, with/without TRAIL, luminescence panel (AID 651596; in the data active = activity above about 50%); conditions: NB7 neuroblastoma + caspase-8, TRAIL sensitization, luminescence viability, with TRAIL, mean of runs, at 10 µM, stronger effect = higher value
[3] = as above; conditions: NB7 neuroblastoma + caspase-8, without TRAIL, luminescence viability, without TRAIL, mean of runs, at 10 µM
[4] = target: Tumor necrosis factor receptor superfamily member 10B (Homo sapiens) (UniProt O14763); test: TRAIL sensitizers in caspase-8 expressing neuroblastoma cells, dose response, NB7 cells plus caspase-8, luminescence, panel (AID 652002); conditions: NB7 neuroblastoma +caspase-8, TRAIL sensitization, luminescence viability, NB7+Caspase-8, with TRAIL, run 1; at 12.5 µM (top of the series)
[5] = target: Tumor necrosis factor receptor superfamily member 10B (Homo sapiens) (UniProt O14763); test: as above; conditions: NB7 neuroblastoma +caspase-8, TRAIL sensitization, luminescence viability, NB7+Caspase-8, with TRAIL, run 2; at 12.5 µM (top of the series)
[6] = as above; conditions: NB7 neuroblastoma +caspase-8, no TRAIL, compound-alone cytotoxicity counter-screen, luminescence viability, NB7+Caspase-8, run 1; at 12.5 µM (top of the series)
[7] = as above; conditions: NB7 neuroblastoma +caspase-8, no TRAIL, compound-alone cytotoxicity counter-screen, luminescence viability, NB7+Caspase-8, run 2; at 12.5 µM (top of the series)
PEG-3 [8] = target: PEG-3 (UniProt Q6IN02); test: Peg3 promoter luciferase inhibitors, potency, dose response, cell-based, HeLa, CREF/GAPDH counter-screen panel (AID 624167); conditions: HeLa PEG-Prom luciferase reporter, overnight, CREF/GAPDH counter-screens; run 1, dose range 1, at 100 µM (top of the series)
PEG-3 [9] = target: PEG-3 (UniProt Q6IN02); test: as above; conditions: HeLa PEG-Prom luciferase reporter, overnight, CREF/GAPDH counter-screens; run 2, dose range 1, at 100 µM (top of the series)
Rat fibroblasts (CREF) [10] = test: as above; conditions: CREF/GAPDH counter-screens; run 1, dose range 1, at 100 µM (top of the series)
Rat fibroblasts (CREF) [11] = test: as above; conditions: CREF/GAPDH counter-screens; run 2, dose range 1, at 100 µM (top of the series)
[12] = target: Carboxy-terminal domain RNA polymerase II polypeptide A small phosphatase 1 (Homo sapiens) (UniProt Q9GZU7); test: Scp-1 binding by thermal shift, confirmation, orthogonal assay for Scp-1 inhibitor project, biophysical, differential scanning fluorimetry (AID 540329;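 active = substances whose mean melting-temperature shift, as a percentage of the reference inhibitor's shift, reaches about 5.3%, limit read from the data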;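 also: 0% = Tm of DMSO wells and 100% = Tm with sodium orthovanadate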); conditions: Recombinant SCP1, Sypro Orange thermal shift Tm; at 40 µM; stronger effect = higher value
[13] = inhibitors of PAF-induced NF-kB signaling, retest, confirmation, cell-based, GFP fluorescence, single concentration (AID 602472; in the data active = inhibition above about 40%;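 also: stimulus PAF is a Pseudomonas aeruginosa filtrate and not platelet activating factor; plate controls were DMSO wells with stimulus for no effect and unstimulated DMSO wells for full effect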); conditions: KKLEB CF airway cells, overnight, at 5 µM, stronger effect = higher value

PEG-3, sequence (Q6IN02 whole entry, looked up): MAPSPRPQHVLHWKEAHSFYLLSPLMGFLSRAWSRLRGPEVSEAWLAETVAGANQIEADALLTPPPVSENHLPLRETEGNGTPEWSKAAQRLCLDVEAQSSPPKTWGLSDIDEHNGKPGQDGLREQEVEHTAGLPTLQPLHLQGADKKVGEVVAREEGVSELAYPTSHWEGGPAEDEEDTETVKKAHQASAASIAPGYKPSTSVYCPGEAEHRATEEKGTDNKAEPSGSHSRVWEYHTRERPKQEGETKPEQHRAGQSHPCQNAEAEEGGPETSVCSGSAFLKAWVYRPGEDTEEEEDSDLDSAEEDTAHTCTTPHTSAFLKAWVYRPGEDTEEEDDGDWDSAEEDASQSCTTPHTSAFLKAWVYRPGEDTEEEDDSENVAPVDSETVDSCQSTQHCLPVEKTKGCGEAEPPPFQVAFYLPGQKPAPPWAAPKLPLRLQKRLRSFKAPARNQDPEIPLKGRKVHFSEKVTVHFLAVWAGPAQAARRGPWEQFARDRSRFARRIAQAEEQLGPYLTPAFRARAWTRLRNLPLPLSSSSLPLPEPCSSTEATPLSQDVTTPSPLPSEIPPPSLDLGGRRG
Carboxy-terminal domain RNA polymerase II polypeptide A small phosphatase 1 (Homo sapiens), sequence (Q9GZU7 76-261 limits assumed): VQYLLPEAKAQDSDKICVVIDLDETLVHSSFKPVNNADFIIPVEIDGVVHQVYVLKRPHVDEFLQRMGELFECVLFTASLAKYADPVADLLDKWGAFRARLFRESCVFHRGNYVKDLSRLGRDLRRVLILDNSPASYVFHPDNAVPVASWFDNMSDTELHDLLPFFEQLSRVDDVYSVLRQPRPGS
Tumor necrosis factor receptor superfamily member 10B (Homo sapiens), sequence (O14763 whole entry, looked up): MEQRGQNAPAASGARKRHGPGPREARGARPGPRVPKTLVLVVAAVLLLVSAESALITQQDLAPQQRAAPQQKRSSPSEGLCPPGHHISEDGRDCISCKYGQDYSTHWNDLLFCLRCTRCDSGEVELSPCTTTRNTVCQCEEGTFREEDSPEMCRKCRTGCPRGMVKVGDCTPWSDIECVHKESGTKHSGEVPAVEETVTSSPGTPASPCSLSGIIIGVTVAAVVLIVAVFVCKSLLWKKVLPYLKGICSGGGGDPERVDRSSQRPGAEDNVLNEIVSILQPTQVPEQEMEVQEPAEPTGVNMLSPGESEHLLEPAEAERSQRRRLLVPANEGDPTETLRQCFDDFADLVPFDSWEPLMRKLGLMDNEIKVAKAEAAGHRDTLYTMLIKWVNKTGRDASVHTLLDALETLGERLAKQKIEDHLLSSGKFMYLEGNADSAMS

Compound: CCOC(=O)c1cccc(-[n+]2c(-c3ccccc3)cc(-c3ccccc3)cc2-c2ccccc2)c1
- inhibition [1]: 33.2% (active)
- activity [2]: 49.7%
- activity [3]: 44%
- activity, % sensitization [4]: 6.7%
- activity, % sensitization [5]: 9.91%
- activity, % sensitization [6]: 9.79%
- activity, % sensitization [7]: 5.11%

Compound: O=C1NC(=O)N(Cc2ccc(F)cc2)C(=O)/C1=C\C=C\c1ccco1
- inhibition (PEG-3 [8]): 98.2%
- inhibition (PEG-3 [9]): 99.4%

Compound: O=C1NC(=O)N(Cc2ccco2)C(=O)/C1=C/C=C/c1ccco1
- inhibition (PEG-3 [8]): 102%
- inhibition (PEG-3 [9]): 102%

Compound: C[C@]12CC[C@H](O)C[C@H]1CC[C@@H]1[C@@H]2C[C@@H](O)[C@]2(C)[C@@H](C3=CC(=O)OC3)CC[C@]12O
- inhibition [1]: 34% (active)
- activity [2]: 86.5%
- activity [3]: 85.4%

Compound: CCCCn1nnnc1C(CCSC)N1CCC(n2c(=O)[nH]c3ccccc32)CC1 (stereo not given)
- inhibition (PEG-3 [8]): 72.5%
- inhibition (PEG-3 [9]): 71.8%

Compound: O=C(CSC1c2ccccc2-c2ccccc21)N/N=C/c1ccccc1O
- inhibition [1]: 27.7% (active)
- inhibition (PEG-3 [8]): 79.8%
- inhibition (PEG-3 [9]): 66.1%
- inhibition (Rat fibroblasts (CREF) [10]): 64.9%
- inhibition (Rat fibroblasts (CREF) [11]): 74.1%

Compound: O=C(O)CCn1cc(C=C2C(=O)NC(=S)NC2=O)c(-c2cccc(Br)c2)n1
- thermal shift relative to vanadate control [12]: -19.9% (inactive)

Compound: O=c1[nH]c(=O)n(CCc2ccc(F)cc2)c(O)c1/C=N/N1CCCCC1
- thermal shift relative to vanadate control [12]: -3.71% (inactive)

Compound: COc1ccccc1N=C1SCCCN1C
- thermal shift relative to vanadate control [12]: -0.51% (inactive)

Compound: Fc1ccc(C(OCCN2CCN(CCCc3ccccc3)CC2)c2ccc(F)cc2)cc1
- inhibition [1]: 30.4% (active)

Compound: O=C1NC2C(=CC(O)C(O)C2O)c2cc3c(c(O)c21)OCO3 (stereo not given)
- inhibition (PEG-3 [8]): 99.4%
- inhibition (PEG-3 [9]): 94.9%

Compound: Cc1cccc(C)c1-n1nnnc1C(c1ccccc1OC(F)(F)F)N1CCC(n2c(=O)[nH]c3ccccc32)CC1 (stereo not given)
- inhibition (PEG-3 [8]): 49.4%
- inhibition (PEG-3 [9]): 42%

Compound: CCOc1ccc(-c2cc(C)[n+](CCc3ccc(OC)c(OC)c3)c(-c3ccc(OCC)cc3)c2)cc1
- inhibition [1]: 35.8% (active)

Compound: O=[N+]([O-])c1cc(F)c(N2CCCCCC2)cc1N1CCNCC1
- inhibition (PEG-3 [8]): 99.4%
- inhibition (PEG-3 [9]): 101%

Compound: COc1ccc(-n2nnnc2C(c2cccc3ccccc23)N2CCC(n3c(=O)[nH]c4ccccc43)CC2)cc1 (stereo not given)
- inhibition [13]: 14.7% (inactive)

Compound: CC1=CC(O)C(O)C2(C)C1CC1OC(=O)C(O)C3C(C)C(O)C4(O)OCC13C42 (stereo not given)
- inhibition (PEG-3 [8]): 95.8%
- inhibition (PEG-3 [9]): 93.3%

Compound: CCN(CC)C(=O)Cn1cc(/C=C2\C(=O)NC(=O)N(c3ccccc3F)C2=O)c2ccccc21
- inhibition (PEG-3 [8]): 102%
- inhibition (PEG-3 [9]): 98.9%

Compound: O=[N+]([O-])c1ccc(NC2CCN(Cc3ccccc3)CC2)c2ccncc12
- inhibition (PEG-3 [8]): 102%
- inhibition (PEG-3 [9]): 99%

Compound: O=C1NC(=S)NC(=O)C1=Cc1cccn1-c1ccc(O)cc1
- inhibition (PEG-3 [8]): 100%
- inhibition (PEG-3 [9]): 101%

Compound: O=c1c2ccccc2nc(CSc2ncnc3nc[nH]c23)n1-c1ccc(Cl)c(Cl)c1
- inhibition (PEG-3 [8]): -43.1%
- inhibition (PEG-3 [9]): 33.8%

Compound: O=Cc1cn(Cc2ccc(Br)cc2)c2ccccc12
- inhibition (PEG-3 [8]): 41.6%
- inhibition (PEG-3 [9]): 72.9%

Compound: NC(N)=N/N=C/c1ccc(N(c2ccccc2)c2ccccc2)cc1
- inhibition [1]: 29.9% (active)
- activity [2]: 75.5%
- activity [3]: 97.2%

Compound: O=Cc1cn(Cc2cccc(F)c2)c2ccccc12
- inhibition (PEG-3 [8]): 50.1%
- inhibition (PEG-3 [9]): 75.9%
